± gives the uncertainty stated by the source.

The subject of the assay is FLX1. The experiment in a line: cell viability z-score within plate (CellTiter-Glo), mean of 3 biological replicates; higher = higher viability relative to plate (less growth inhibition). As to conditions: 2 µM; time (hr): 120. How it is done:
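FLX1 fibrolamellar carcinoma cells (DNAJB1-PRKACA fusion), 600 cells/well in 384-well plates, treated with a Selleck kinase inhibitor library (L1200) at 2 uM for 5 days (120 hr); viability by CellTiter-Glo. A z-score was computed within each plate and averaged over three biological replicates.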
For `N#Cc1c(O)c2c(-c3ccc(-c4ccccc4O)cc3)csc2[nH]c1=O`, the “cell viability z-score within plate” value turned out to be 0.457 ± 0.29.
As for `C[C@@H](N)[C@H]1CC[C@H](C(=O)Nc2ccncc2)CC1`, the figure is 0.0727 ± 0.19.
With `Cc1cc(Nc2cc(N3CCN(C)CC3)nc(/C=C/c3ccccc3)n2)n[nH]1` the figure was 0.628 ± 0.19; with `CO[C@H]1C[C@@H]2CC[C@@H](C)[C@@](O)(O2)C(=O)C(=O)N2CCCC[C@H]2C(=O)O[C@H]([C@H](C)C[C@@H]2CC[C@@H](OC(=O)C(C)(CO)CO)[C@H](OC)C2)CC(=O)[C@H](C)/C=C(\C)[C@@H](O)[C@@H](OC)C(=O)[C@H](C)C[C@H](C)/C=C/C=C/C=C/1C`, -0.0698 ± 1.1; with `O=C(Cc1ccc(-c2ccc(OCCN3CCOCC3)cc2)cn1)NCc1ccccc1`, 0.711 ± 0.45.
As for `COc1c(C)c(C(=O)c2ccc(N)c(C(=O)O)c2)n2ccccc12`, the figure is 0.661 ± 0.44.
On to `CO[C@H]1C[C@@H]2CC[C@@H](C)[C@@](O)(O2)C(=O)C(=O)N2CCCC[C@H]2C(=O)O[C@H]([C@H](C)C[C@@H]2CC[C@@H](O)[C@H](OC)C2)CC(=O)[C@H](C)/C=C(\C)[C@@H](O)[C@@H](OC)C(=O)[C@H](C)C[C@H](C)/C=C/C=C/C=C/1C` [Rapamycin (Sirolimus)], for which the “cell viability z-score within plate” value turned out to be 0.422 ± 0.17.
Turning to `CC1=C(C(=O)Nc2cc3cn[nH]c3cc2F)C(c2ccc(C(F)(F)F)cc2)CC(=O)N1` (stereo not given), the “cell viability z-score within plate” value was 1.02 ± 0.74.
As for `COc1ccc(-c2cc3c(C)nc(N)nc3n([C@H]3CC[C@H](OCCO)CC3)c2=O)cn1`, the “cell viability z-score within plate” value is -0.872 ± 0.053.
With `Cn1c(Nc2ccc(C(F)(F)F)cc2)nc2cc(Oc3ccnc(-c4ncc(C(F)(F)F)[nH]4)c3)ccc21` the figure was 0.193 ± 0.26.

The record behind these values is the supplement of paper PMC9925115.
